Source: PubChem BioAssay AID1117319 (Southern Research Institute, 2015)
“And” between values parts separate entries of the source, which are not always exact repeats. Equal entries are not always repeated. About 1,500 (0.58%) of roughly 260,000 compounds were called active. Inconclusive results (about 5%) are left out.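 The calls were made as follows: active = inhibition above a set limit at one or more doses, reproduced on every date tested; inconclusive = results disagree between test dates, or hit never tested in dose response; inactive = the rest.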 Only a sample is shown. Potency and affinity values are given separately.

Each molecule was assayed against Virion infectivity factor (Human immunodeficiency virus type 1 group M subtype B (isolate BH10)) + Virion infectivity factor (Human immunodeficiency virus type 1 group M subtype B (isolate BRU/LAI)) + Virion infectivity factor (Human immunodeficiency virus type 1 group M subtype B (isolate PCV12)) + Virion infectivity factor (Human immunodeficiency virus type 1 group M subtype B (isolate HXB2)) + DNA dC->dU-editing enzyme APOBEC-3G (Homo sapiens) (UniProt P69720+P69721+P69722+P69723+Q9HC16) (assay: HIV-1 Vif–A3G interaction blockers – biochemical, TR-FRET, GST-Vif 1-94, biotin-A3G peptide, dose response retest, primary screen (AID 1117319;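 also: Vif residues 1-94 fused to GST binding biotinylated APOBEC3G peptide 110-148; 0% = full assay without inhibitor and 100% = GST in place of GST-Vif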)). Conditions: TR-FRET GST-Vif / biotin-A3G peptide binding; active compounds read high.

inhibition, inactive:
NNC(=O)C1CC1c1ccc(Cl)cc1 (stereo not given) -1.47%, CC(C)NC(=O)C1CCN(C2CCN(Cc3nc(C(C)C)cs3)CC2)CC1 10.5%, CC(=O)C(Sc1nc(NC(C)(C)C)nc(N(C)C)n1)C(C)=O -1.75%, O=C(CCNS(=O)(=O)c1ccc(Br)s1)Nc1ccc(Cl)cc1 -2.43%, CCOC(=O)c1ccc(CC(=O)c2ccc(O)cc2O)o1 16.6%, COC(=O)c1ccc(CC(=O)c2ccc(O)cc2O)o1 21.4%, Cc1cc(O)cc(O)c1C(=O)Cc1ccccc1 31%, CCOC(=O)c1ccc(CC(=O)c2oc3cc(O)ccc3c2C)o1 29.3%, Cc1onc(-c2c(Cl)cccc2Cl)c1C(N)=O 3.21%, Cc1nnc(-c2cccc(Br)c2)c2cn(-c3ccc(Br)cc3)nc12 -35.9%, CC(C)Oc1cc(NC(=O)CS(=O)(=O)CC(=O)N(C)C)c(Cl)cc1Cl 4.46%, O=C(COc1ccc2c(c1)CCC2)NCc1ccccc1 6.52%, COc1ccccc1CNC(=O)COc1ccc2c(c1)CCC2 -14.6%, COc1cccc(COC(=O)C2CC(=O)N(Cc3ccccc3)C2)c1OC (stereo not given) 4.65%, Cc1cc2nc(C)n(CCCNC(=O)Nc3ccc(C#N)cc3)c2cc1C -0.77%, CCOc1ccc(NC(=O)NCCCn2c(C)nc3cc(C)c(C)cc32)cc1 3.24%, CCCCSc1nnc(CCCCCNC(=O)OC(C)(C)C)o1 1.82%, CN(C)S(=O)(=O)c1ccc(C(=O)OCC(=O)Nc2ccc(OC(F)F)cc2)cc1 -3.03%, NNC(=O)CCc1c[nH]c2ccccc12 1.22%, NC(=O)CCc1c[nH]c2ccccc12 14.6%, O=C(NC(=O)c1cccc(F)c1)Nc1nc(-c2ccc(F)cc2)cc(C(F)(F)F)n1 0.6%, Cc1nc([N+](=O)[O-])cn1CC(=O)c1ccc(F)cc1 -8.97%, CCn1c(SCC(=O)N2CCCc3ccccc32)nc2ccccc2c1=O -1.92%, CN(C(=O)c1ccccc1C(=O)OCC(=O)Nc1ccccc1)c1ccccc1 -8.92%, O=C(CCNS(=O)(=O)c1ccc(Br)s1)NCc1ccc2c(c1)OCO2 -6.46%, CCO[C@@H]1OC(C(=O)NCc2ccccc2)=C[C@H](c2coc3ccccc3c2=O)[C@H]1CCCO 6.31%, Cc1cc(C)c(C(=O)/C=C/c2cccs2)c(=O)[nH]1 1.47%, Cc1ccc(/C=C/C(=O)c2c(C)cc(C)[nH]c2=O)cc1 -2.58%, CCn1c(O)c(N=Nc2ccc(Cl)c(C(=O)O)c2)c2ccccc21 16%, O/N=C/c1nc2cc(Cl)ccc2o1 4.03%, CC(=O)N(C1=C(N)C(=O)c2ccccc2C1=O)c1ccccc1 4.9%, CC(=O)N(C1=C(N2CCOCC2)C(=O)c2ccccc2C1=O)c1ccc(C(=O)O)cc1 14.4%, COC(=O)c1[nH]c2c(c1C)C(=O)CC(c1ccc(OC)c(OC)c1)C2 (stereo not given) -9.19%, C=CC[C@@H](CC(=O)N[C@H](CO)Cc1ccccc1)C(=O)N[C@@H](COC(=O)[C@@H](CC=C)CC(=O)OC(C)(C)C)Cc1ccccc1 -0.04%, CC1=C(C(=O)Nc2ccc(C)cc2)C(c2ccc(N(C)C)cc2)NC(=O)N1 (stereo not given) -2.24% and 24.2%, CC1=C(C(=O)Nc2ccccc2)C(c2ccc(N(C)C)cc2)NC(=O)N1 (stereo not given) 8.56%, O=C(NC(C(=O)N/N=C/c1cccc2ccccc12)c1n[nH]c(=O)c2ccccc12)c1ccccc1 (stereo not given) 4.11%, O=[N+]([O-])c1ccc(NN=Cc2ccccc2O)nc1 7.07%, O=C(O)Cc1c(O)ccc2ccccc12 3.01%, O=C(O)Cc1ccccc1C(=O)O 0.17%, O=C(N/N=C1\CCCc2ccccc21)c1cccc([N+](=O)[O-])c1 3.37%, COC(=O)CCN(C(=O)c1ccc(N2CCCCC2)c([N+](=O)[O-])c1)c1ccccn1 -7.46%, COc1ccc(C(=O)NNC(=O)c2ccc(C)cc2)cc1S(=O)(=O)N1CCCC1 -1.1%, CCCCCC(=O)N1C[C@H](n2cc(C3CC3)nn2)[C@@H](O)C[C@@H]1c1ccc(C)cc1 -2.78%, COc1ccccc1C(=O)n1nc(-c2ccc(Cl)cc2)nc1N 20.4%, COc1ccc(C(=O)n2nc(-c3ccccc3)nc2N)cc1OC -0.61% and -0.84%, Cc1occc1C(=O)N(C)CC1CCCN(CCc2ccccc2F)C1 (stereo not given) 7.6%, O=C1C(=Cc2ccco2)CCC1=Cc1ccco1 -4.11%, O=C1/C(=C/c2ccco2)CCC1C1CCCC1 (stereo not given) 25.4%, O/N=C1\CCCC\C1=C/c1ccccc1 5.14%, NC(=N\N=Cc1ccco1)/C(N)=N/N=Cc1ccco1 27.4%, COc1ccc2c(c1)CC/C(=C/c1ccco1)C2=O 26.2%, O=C1/C(=C\c2ccccc2)CCC/C1=C/c1ccccc1 -1.78%, Cc1ccccc1C(=O)NC1CCS(=O)(=O)C1 (stereo not given) -1.4%, CCc1ccc(CN(C)Cc2nc(Cc3ccc(OC)c(OC)c3)no2)nc1 -3.31%, COc1ccc(OC)c(NC(=O)CCN2CCN(c3ccccc3F)CC2)c1 25.7%, Nc1nc(CN2CCCCCC2)nc(Nc2ccc(F)cc2)n1 -3.7%, Cc1ccc(CCNC(=O)CCS(=O)(=O)c2ccc(Br)cc2)cc1 28.3%, COc1ccc(S(=O)(=O)CCC(=O)NCCc2ccc(S(N)(=O)=O)cc2)cc1 12.3%, O=C(CCNS(=O)(=O)c1ccc(Br)cc1)NCCc1ccccc1 -1.9%, Cc1ccc(S(=O)(=O)CCC(=O)NCCc2ccccc2)cc1 1.3%, COc1ccc(S(=O)(=O)CCC(=O)NC2CCCCC2)cc1 23.2%, Cc1ccc(S(=O)(=O)CCC(=O)NC2CCCCC2)cc1 3.12%, CC(NS(=O)(=O)c1ccccc1)C(=O)Nc1ccc2c(c1)OCCO2 (stereo not given) 0.08%, CC(=O)NCCn1c(SCc2ccccc2F)nc2ccccc2c1=O -4.55%, O=C(CSc1nc2sc3c(c2c(=O)[nH]1)CCC3)NCCO -6.15%, O=C(Cc1ccccc1)Nc1ccccc1C(=O)Nc1ccccc1 9.21%, O=C(CC12CC3CC(CC(C3)C1)C2)NCc1ccccc1 0.11%, FC(F)(F)c1ccc2c(c1)NCC1CCCN21 (stereo not given) 32.5%, O=C1Nc2ccccc2N2CCCC12 (stereo not given) -3.06%, COc1ccc(CNC(=O)C(C)N(C)Cc2cccc(F)c2)cc1 (stereo not given) -5.46%, CCNc1ccc(C(=O)NN=C2CCCC2)cc1[N+](=O)[O-] 4.6%, Cc1ccc(C)c(NC(=O)CSc2nc3[nH]ncc3c(=O)[nH]2)c1 8.18%, COc1cc(OC)c(-c2noc(C(=O)OC(C)(C)C)c2C(=O)OC(C)(C)C)c(OC)c1 -1.31%, COc1ccccc1N1C(=O)S/C(=C\c2ccc(C)s2)C1=O -7.12%, COc1cccc(/C=C2/C(=O)NN(c3ccccc3)C2=O)c1 0.84%, COc1ccccc1NC(=O)C(=O)N/N=C/c1ccc([N+](=O)[O-])s1 -6.16%, O=C(/C=C/c1ccc([N+](=O)[O-])s1)N1CCN(c2ccccc2)CC1 2.14%, Cc1ccc(N2NC(=O)/C(=C\c3cc4c(cc3[N+](=O)[O-])OCO4)C2=O)cc1C 27.7%, O=C1N/C(=C/c2ccc(Br)s2)C(=O)N1c1ccccc1 -0.93%, O=C1NC(=S)N/C1=C/c1cc2c(cc1[N+](=O)[O-])OCO2 -9.06%, COc1cccc(N2C(=O)/C(=C\c3cccs3)NC2=S)c1 7.97%, CCOC(=O)C1=C(CC)Nc2ccccc2N=C1NC(=O)c1ccc(S(=O)(=O)N2CCOCC2)cc1 -4.07%, O=c1nc2n(c3ccc([N+](=O)[O-])cc13)CCCCC2 -7.12%, CCOC(=O)N1CCC(NC(=O)c2cc(S(=O)(=O)N3CCc4ccccc43)cn2C)CC1 -4.57%, CCOC(=O)C1=C(C)N(C[C@@H]2CC[C@@H](Cc3ccc(-c4ccccc4)cc3)O2)C(=O)NC1c1ccc(SCc2ccco2)c([N+](=O)[O-])c1 (stereo not given in full) 30.7%, Cc1nc2c(s1)sc1ccccc12 -4.72%, C=CC(=O)NC(C)(C)CCN1CCOCC1 0.07%, CCc1cccc(C)c1NC(=O)CO/N=C(\N)CC(=O)NC1CCCCC1 -0.04%, O=C1C=CC(=Nc2ccc3c(c2)C(=O)c2ccccc2-3)O1 -2.81%, O=[N+]([O-])c1ccccc1C=NNc1ccccc1 -8.57%, COc1ccc(CC(NC(C)=O)C(=O)NC2CCN(S(=O)(=O)c3ccccc3)CC2)c(OC)c1 (stereo not given) 3.28%, O=C(COC(=O)C12CC3CC(CC(Br)(C3)C1)C2)N1CCOCC1 4.7%, Cc1cc(=O)oc2cc(OCC(=O)N3CCCc4ccccc43)ccc12 -3.74%, COCCCNc1nc2nonc2nc1N1CCC(C(C)N2CCOCC2)CC1 (stereo not given) -10.9%
